The values that follow come from PubChem BioAssay (NCATS).

Test [1] has as its target Lysosomal acid glucosylceramidase (Homo sapiens) (UniProt P04062). Description: Glucocerebrosidase-p2 (AID 348; in the data active = potency below about 10 µM; also: potency is read from the fitted curve at half-maximal effect). The note with it: purified GBA, blue fluorogenic substrate, 40 min. Summed up: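 Compounds titrated from 0.6 nM upwards against 0.2 nM enzyme in pH 5.9 citric acid/KH2PO4, taurocholate, tween-20; blue fluorogenic substrate 80 uM, 40 min room temperature, stopped and read Ex 365/Em 440 for AC50.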

Test [2] can be described thus: AP1 Signaling Pathway (AID 357).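 Also: ME-180 reporter cells stimulated with EGF at its EC50 level; % is scaled to controls: 0 for no effect and ±100 for the full control effect.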 The note with it: ME-180 AP-1-bla reporter, EGF-induced, beta-lactamase ratio, 5 h; at 7.69 µM (top of the series) unless noted. Summed up:
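AP-1-bla ME-180 cells, Opti-MEM + 0.5% dialyzed FBS, plated overnight 37 °C. Cpd titration + EC50 EGF, 5 h 37 °C. CCF4 2.5 h RT; ex 405, em 460/530 ratio → %activity, AC50.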

Test [3] has as its target Cytochrome P450 1A2 (Homo sapiens) (UniProt P05177). Description: p450-cyp1a2 (AID 410; calls by dose curve; also: potency is read from the fitted curve at half-maximal effect). The note with it: recombinant CYP1A2, luciferin-ME demethylation, luminescence; series mostly up to 11.4 µM. Summed up:
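Human CYP1A2 (20nM) demethylated Luciferin-ME at its Km (100uM) in 100mM KPO4. After 10 min compound preincubation, NADPH regeneration ran the reaction 60 min at room temperature. Luciferin was read by luminescence, normalized to 57 uM furafylline.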

Test [4] can be described thus: NFAT Signaling Pathway (AID 444).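 Also: carbachol stimulus at about its EC50 of 1 µM final; % is scaled to controls: 0 for no effect and ±100 for the full control effect.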 The note with it: Jurkat NFAT-bla M1, carbachol, beta-lactamase ratio, 5 h; at 7.69 µM (top of the series) unless noted. In a few lines:
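Jurkat cells with NFAT-driven β-lactamase reporter and co-expressed M1 receptor, stimulated with carbachol (final 1 uM, ~EC50), compound titration, 5 h at 37 °C. CCF4 loaded 1 h at RT; 460/530 nm ratio gave %activity and AC50.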

The target in test [5] is Glucocorticoid receptor (Homo sapiens) (UniProt P04150). Description: GR-GFP Redistribution (AID 450;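 active = compounds whose dose series gives a full or clear partial fitted curve of increased nuclear translocation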; also: potency is read from the fitted curve at half-maximal effect). The note with it: U2OS GR-GFP nuclear translocation, laser cytometry, 2 h.
Glucocorticoid receptor (Homo sapiens), sequence (P04150 whole entry, looked up, the tested form may be a part): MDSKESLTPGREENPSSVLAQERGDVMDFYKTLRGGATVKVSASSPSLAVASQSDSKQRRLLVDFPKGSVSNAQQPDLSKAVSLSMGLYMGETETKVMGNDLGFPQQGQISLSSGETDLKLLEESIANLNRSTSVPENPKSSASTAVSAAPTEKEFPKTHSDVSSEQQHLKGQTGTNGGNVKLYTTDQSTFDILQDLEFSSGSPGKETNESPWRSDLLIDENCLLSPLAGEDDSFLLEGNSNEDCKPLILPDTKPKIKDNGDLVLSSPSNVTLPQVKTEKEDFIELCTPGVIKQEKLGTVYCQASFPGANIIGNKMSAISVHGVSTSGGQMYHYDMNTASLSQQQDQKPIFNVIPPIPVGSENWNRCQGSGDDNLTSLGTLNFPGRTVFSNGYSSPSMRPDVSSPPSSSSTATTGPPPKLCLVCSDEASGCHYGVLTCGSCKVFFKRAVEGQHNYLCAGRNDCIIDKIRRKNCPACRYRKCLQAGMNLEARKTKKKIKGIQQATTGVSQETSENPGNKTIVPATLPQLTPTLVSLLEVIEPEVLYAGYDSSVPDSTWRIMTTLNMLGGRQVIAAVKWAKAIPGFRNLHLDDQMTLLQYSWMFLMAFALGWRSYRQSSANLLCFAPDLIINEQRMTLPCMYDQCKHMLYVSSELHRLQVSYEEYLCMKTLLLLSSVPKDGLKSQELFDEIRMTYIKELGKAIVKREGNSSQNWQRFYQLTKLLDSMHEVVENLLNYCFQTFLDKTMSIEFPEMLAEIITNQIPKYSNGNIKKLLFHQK
Test [6] has the same target. Description: GR-EFC Redistribution (AID 451; calls by dose curve; also: potency is read from the fitted curve at half-maximal effect). The note with it: CHO-K1 GR-EFC translocation, beta-gal luminescence, 2 h. Summed up: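 CHO-K1 cells expressing nuclear EA and GR-ED fragments of b-gal; compounds titrated up to 46 uM final, 2 h at 37 C. GR nuclear translocation read as complemented b-gal luminescence after 1 h RT detection.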
For test [7], the target named is Mitogen-activated protein kinase 10 (Mus musculus) (UniProt Q61831). In words: JNK3 AlphaScreen Assay (AID 530).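 Also: kinase came from lysate of stimulated human HepG2 cells; signal reports phosphorylation of biotinylated GST-cJun 1-79 at Ser73 with 10 µM ATP; % is scaled to controls: 0 for no effect and ±100 for the full control effect.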 The settings on record: JNK3 lysate, c-Jun phosphorylation; series mostly up to 11.4 µM. In a few lines: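 qHTS format: compounds tested as titrations against IL-1beta/TNF-alpha-activated HepG2 lysate JNK3 with biotin-GST-cJun substrate and 10 uM ATP at room temperature. Loss of anti-phospho-cJun AlphaScreen signal indicates inhibition.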
In general terms: Alpha assays give light when donor and acceptor beads are brought close together.

The target in test [8] is 3',5'-cyclic-AMP phosphodiesterase 4B (Homo sapiens) (UniProt Q07343). In words: qHTS Assay for Inhibitors of PDE-IV (AID 607; active = well fitted activation curve with a large enough effect in the main read-out, with a control signal flat, not every such curve was filed as active; also: % of control where 0% means no effect). The settings on record: HEK293 ACTOne CNG channel cells, membrane potential fluorescence; series mostly up to 22.9 µM. Summed up: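 Cell-based read-out of cAMP via a modified cyclic nucleotide-gated channel and membrane potential dye (535/590 nm) in HEK293 cells expressing PDE4 endogenously. Compounds tested up to 22.9 uM final; 100 uM RO 20-1724 reference.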
3',5'-cyclic-AMP phosphodiesterase 4B (Homo sapiens), sequence (Q07343 whole entry, looked up): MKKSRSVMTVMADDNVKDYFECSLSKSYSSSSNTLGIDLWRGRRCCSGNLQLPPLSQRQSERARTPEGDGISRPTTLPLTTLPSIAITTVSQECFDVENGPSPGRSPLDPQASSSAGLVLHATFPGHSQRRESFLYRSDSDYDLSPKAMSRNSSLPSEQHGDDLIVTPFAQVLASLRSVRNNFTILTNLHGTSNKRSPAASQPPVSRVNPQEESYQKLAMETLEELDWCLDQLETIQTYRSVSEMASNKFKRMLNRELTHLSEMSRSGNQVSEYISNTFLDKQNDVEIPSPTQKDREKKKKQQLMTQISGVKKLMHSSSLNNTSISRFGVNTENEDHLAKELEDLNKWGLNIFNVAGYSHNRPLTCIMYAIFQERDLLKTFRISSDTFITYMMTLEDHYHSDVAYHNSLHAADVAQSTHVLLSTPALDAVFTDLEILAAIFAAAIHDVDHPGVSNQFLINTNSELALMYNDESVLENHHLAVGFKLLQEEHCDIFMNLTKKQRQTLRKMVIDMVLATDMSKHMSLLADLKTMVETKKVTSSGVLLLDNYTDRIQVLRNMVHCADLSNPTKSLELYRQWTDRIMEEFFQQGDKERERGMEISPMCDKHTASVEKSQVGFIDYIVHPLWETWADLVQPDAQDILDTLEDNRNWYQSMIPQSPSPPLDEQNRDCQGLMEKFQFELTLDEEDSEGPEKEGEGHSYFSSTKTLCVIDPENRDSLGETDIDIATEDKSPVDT

The target in test [9] is Cytochrome P450 2D6 (Homo sapiens) (UniProt P10635). In words: qHTS Assay for Inhibitors and Substrates of Cytochrome P450 2D6 (AID 891; active = well fitted curve in the direction sought with a large enough effect; an effect the other way counts as inactive or inconclusive;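 also: luciferin methyl ether substrate demethylated by CYP2D6 with NADPH regeneration; % is scaled to controls: 0 for no effect and ±100 for the full control effect; nearly all actives have a fitted effect of over 60% in size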). The settings on record: recombinant CYP2D6, luciferin-ME EGE luminescence; series mostly up to 11.4 µM. In a few lines: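 Human CYP2D6 (5 nM) with 30 uM Luciferin-ME EGE (at Km) in 100 mM KPO4, compound preincubated 10 min, then NADPH regeneration system for 60 min at room temperature. Luciferin read by luminescence; normalized to 1.43 uM quinidine.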
Cytochrome P450 2D6 (Homo sapiens), sequence (P10635 whole entry, looked up): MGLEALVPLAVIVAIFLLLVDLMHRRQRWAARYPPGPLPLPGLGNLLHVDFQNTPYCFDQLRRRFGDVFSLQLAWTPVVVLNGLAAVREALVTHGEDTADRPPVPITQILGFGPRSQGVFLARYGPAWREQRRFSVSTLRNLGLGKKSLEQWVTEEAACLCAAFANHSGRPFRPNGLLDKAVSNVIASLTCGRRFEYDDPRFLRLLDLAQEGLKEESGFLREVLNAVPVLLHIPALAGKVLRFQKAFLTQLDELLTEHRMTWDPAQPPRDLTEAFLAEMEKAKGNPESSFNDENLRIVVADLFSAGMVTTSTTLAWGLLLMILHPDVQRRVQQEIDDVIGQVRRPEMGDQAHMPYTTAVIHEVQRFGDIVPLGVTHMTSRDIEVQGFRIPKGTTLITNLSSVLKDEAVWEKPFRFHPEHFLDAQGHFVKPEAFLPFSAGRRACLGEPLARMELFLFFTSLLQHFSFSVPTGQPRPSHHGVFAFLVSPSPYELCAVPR
Background: Quantitative high-throughput screening tests each substance at several concentrations.

Test [10] addresses Cytochrome P450 2C19 (Homo sapiens) (UniProt P33261). In words: qHTS Assay for Inhibitors and Substrates of Cytochrome P450 2C19 (AID 899; active = well fitted curve in the direction sought with a large enough effect; an effect the other way counts as inactive or inconclusive; also: nearly all actives have a fitted effect of over 60% in size; also: potency is read from the fitted curve at half-maximal effect). The settings on record: recombinant CYP2C19, luciferin-H EGE luminescence; series mostly up to 11.4 µM. In a few lines: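 Signal comes from luciferase acting on luciferin released by CYP2C19-mediated hydroxylation of Luciferin-H EGE, 10uM (KM). Assay mix: 5nM enzyme, 50mM KPO4; 60 min at 37C with NADPH regeneration. Data normalized against 57uM ketoconazole.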

Test [11] in a line: qHTS Assay for Identification of Small Molecule Agonists for Hypoxia Response Element Signaling Pathway (AID 914; active = well fitted activation curve with a large enough effect in the signal ratio, with a control signal flat, not every such curve was filed as active; the % refers to the signal ratio; also: potency is read from the fitted curve at half-maximal effect; as to activation: % of control where 0% means no effect). The settings on record: ME-180 (cervical carcinoma) HRE-bla reporter, beta-lactamase ratio, CoCl2, 17 h; activation: hits give high values. Summed up: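 HRE-bla ME-180 cells with beta-lactamase reporter under hypoxia response element, compounds with EC50 CoCl2 for 17 hours at 37 C. CCF4 substrate, 460nm/530nm emission ratio gave %Activity; AC50 from titration series.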

In test [12] the target is Cytochrome P450 2C9 (Homo sapiens) (UniProt P11712). In words: qHTS Assay for Inhibitors and Substrates of Cytochrome P450 2C9 (AID 883; active = well fitted curve in the direction sought with a large enough effect; an effect the other way counts as inactive or inconclusive; also: potency is read from the fitted curve at half-maximal effect; nearly all actives have a fitted effect of over 60% in size). The note with it: recombinant CYP2C9, luciferin-H luminescence, 60 min; series mostly up to 11.4 µM. In a few lines: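 Signal: luciferase luminescence reporting luciferin produced by CYP2C9. Conditions: 10nM enzyme, Luciferin-H 100uM at KM, 25mM KPO4, 37C, 60 min NADPH-driven reaction. Reference: 57uM sulphaphenazole as 100% inhibition.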
Cytochrome P450 2C9 (Homo sapiens), sequence (P11712 whole entry, looked up): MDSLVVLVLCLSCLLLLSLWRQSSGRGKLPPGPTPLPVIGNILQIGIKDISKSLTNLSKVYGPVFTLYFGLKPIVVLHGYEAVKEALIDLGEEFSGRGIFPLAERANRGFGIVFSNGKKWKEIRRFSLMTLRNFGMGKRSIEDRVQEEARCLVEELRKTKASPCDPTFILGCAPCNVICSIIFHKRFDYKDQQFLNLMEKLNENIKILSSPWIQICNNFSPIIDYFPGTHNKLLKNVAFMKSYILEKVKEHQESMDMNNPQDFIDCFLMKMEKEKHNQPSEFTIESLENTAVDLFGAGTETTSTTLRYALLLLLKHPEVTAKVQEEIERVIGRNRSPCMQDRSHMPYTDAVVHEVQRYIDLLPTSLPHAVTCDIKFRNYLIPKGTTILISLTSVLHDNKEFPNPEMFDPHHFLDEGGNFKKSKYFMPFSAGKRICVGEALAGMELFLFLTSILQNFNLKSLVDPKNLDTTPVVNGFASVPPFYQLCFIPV

Test [13] addresses Cytochrome P450 3A4 (Homo sapiens) (UniProt P08684). Description: qHTS Assay for Activators of Cytochrome P450 3A4 (AID 885; active = well fitted curve in the direction sought with a large enough effect; an effect the other way counts as inactive or inconclusive; also: nearly all actives have a fitted effect of over 65% in size). The note with it: recombinant CYP3A4, Luciferin-PPXE luminescence, 60 min; series mostly up to 11.4 µM. Summed up:
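Signal was normalized against complete inhibition by 57 uM ketoconazole. The reaction used 20nM CYP3A4 with 25uM Luciferin-PPXE, 10-min compound preincubation and a 60-min NADPH-supported step at RT.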

Unmarked numbers belong to inactive results. Records with an inconclusive call do not appear. Active and inactive are the calls of the source. Unless noted, calls follow the shape of the dose curve; as a rule, active = well fitted curve in either direction with a large enough effect (not every such curve was filed as active); inconclusive = small, poorly fitted or top-dose-only effect, or another doubt; inactive = flat fitted curve, though single readings scatter. Bounds are passed on as bounds.

Lysosomal acid glucosylceramidase (Homo sapiens), sequence (P04062 whole entry, looked up): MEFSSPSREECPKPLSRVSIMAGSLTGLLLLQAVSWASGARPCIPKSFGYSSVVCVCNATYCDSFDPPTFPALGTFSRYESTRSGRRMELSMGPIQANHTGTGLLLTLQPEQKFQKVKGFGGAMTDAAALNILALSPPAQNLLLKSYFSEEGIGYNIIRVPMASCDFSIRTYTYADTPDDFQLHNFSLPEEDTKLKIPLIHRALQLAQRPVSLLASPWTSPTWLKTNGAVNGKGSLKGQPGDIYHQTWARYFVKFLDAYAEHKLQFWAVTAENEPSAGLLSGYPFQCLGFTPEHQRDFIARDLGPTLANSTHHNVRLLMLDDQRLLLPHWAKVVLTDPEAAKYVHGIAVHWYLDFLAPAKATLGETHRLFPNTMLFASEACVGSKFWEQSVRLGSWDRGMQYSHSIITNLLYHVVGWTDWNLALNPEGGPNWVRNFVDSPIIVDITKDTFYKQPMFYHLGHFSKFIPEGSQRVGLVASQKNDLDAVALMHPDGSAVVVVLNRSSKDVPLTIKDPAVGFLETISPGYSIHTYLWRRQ
Cytochrome P450 1A2 (Homo sapiens), sequence (P05177 whole entry, looked up): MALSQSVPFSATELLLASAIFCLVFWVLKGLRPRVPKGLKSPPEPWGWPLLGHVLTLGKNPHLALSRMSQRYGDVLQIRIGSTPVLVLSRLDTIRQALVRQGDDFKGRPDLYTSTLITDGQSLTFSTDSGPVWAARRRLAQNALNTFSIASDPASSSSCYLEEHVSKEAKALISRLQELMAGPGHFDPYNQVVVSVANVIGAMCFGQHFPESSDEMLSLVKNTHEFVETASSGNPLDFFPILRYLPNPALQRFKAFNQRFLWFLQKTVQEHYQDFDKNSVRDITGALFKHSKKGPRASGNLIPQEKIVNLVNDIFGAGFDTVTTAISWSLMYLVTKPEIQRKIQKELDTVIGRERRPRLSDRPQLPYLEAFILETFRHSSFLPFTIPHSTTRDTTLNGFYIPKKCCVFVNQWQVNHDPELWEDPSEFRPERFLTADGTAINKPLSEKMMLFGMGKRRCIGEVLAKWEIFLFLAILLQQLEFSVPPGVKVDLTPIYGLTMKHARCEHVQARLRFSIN
Cytochrome P450 2C19 (Homo sapiens), sequence (P33261 whole entry, looked up): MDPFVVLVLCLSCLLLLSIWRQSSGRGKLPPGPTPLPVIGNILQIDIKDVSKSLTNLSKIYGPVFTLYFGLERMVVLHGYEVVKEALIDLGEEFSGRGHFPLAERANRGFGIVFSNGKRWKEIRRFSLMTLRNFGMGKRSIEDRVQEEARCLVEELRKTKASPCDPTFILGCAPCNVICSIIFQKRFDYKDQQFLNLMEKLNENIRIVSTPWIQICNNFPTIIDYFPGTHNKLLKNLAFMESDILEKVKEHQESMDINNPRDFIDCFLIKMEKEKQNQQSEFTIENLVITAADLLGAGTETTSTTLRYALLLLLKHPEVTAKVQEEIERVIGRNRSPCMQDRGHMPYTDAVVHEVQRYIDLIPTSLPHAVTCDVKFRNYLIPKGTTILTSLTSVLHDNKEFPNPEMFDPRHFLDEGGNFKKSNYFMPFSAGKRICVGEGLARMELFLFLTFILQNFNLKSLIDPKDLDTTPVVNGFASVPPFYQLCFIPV
Cytochrome P450 3A4 (Homo sapiens), sequence (P08684 whole entry, looked up): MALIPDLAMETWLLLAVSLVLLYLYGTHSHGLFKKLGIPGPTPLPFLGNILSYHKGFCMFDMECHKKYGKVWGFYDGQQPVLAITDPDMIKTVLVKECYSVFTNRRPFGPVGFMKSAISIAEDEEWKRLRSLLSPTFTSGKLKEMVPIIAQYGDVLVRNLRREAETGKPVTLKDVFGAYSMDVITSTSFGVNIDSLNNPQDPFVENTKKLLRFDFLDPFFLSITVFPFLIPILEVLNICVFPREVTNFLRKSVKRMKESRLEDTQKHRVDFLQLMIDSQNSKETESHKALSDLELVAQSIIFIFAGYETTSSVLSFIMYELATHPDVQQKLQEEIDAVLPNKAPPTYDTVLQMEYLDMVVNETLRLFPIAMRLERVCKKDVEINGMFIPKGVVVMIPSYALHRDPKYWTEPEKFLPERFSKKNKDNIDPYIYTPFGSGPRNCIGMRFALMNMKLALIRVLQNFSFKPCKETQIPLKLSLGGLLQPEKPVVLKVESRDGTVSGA

Consider `O=C(O)CCCc1ccc2ccc3ccccc3c2c1`, for which the Potency was greater than 11.4 µM in [1], 2 µM (active) in [3], greater than 46 µM in test [5] and greater than 9.22 µM in test [6]. The activity change, negative = inhibition in [2] is -11.1%; in test [4], -6.89%. Further, the Potency entry in [7], in test [8], in [9] and in [10] was “inactive” in each case.

As to `O=C(O)c1ccc(CNCc2ccccc2)cc1`, the Potency in test [1] was greater than 11.4 µM; in [5] it was greater than 46 µM; in test [6], greater than 9.22 µM. The activity change, negative = inhibition in [2] was -3.63%; in test [4], -2.06%. Moreover, the Potency result in test [3], in test [7] and in test [8] was “inactive” throughout. The activation in test [11] was 4.76%.

For `O=c1c(-c2cccs2)nc2cnc(Oc3ccccc3)nc2n1C1CC1`, the Potency is greater than 11.4 µM in test [1]; 2.51 µM (active) in [3]; greater than 9.22 µM in test [5]; greater than 46 µM in [6]; 3.16 µM (active) in [12]; 3.16 µM (active) in test [11]. In addition, the activity change, negative = inhibition in test [2] was -6.67%; in test [4], 22.4%. For the same compound, the Potency result in test [8] is “inactive”.

As for `Cc1nc2cnc(N3CCNCC3)nc2n(-c2ccccc2)c1=O`, the Potency was greater than 11.4 µM in [1], 10 µM (active) in test [3], greater than 9.22 µM in test [5] and greater than 46 µM in test [6]. For the same compound, the activity change, negative = inhibition in test [2] was -4.43%; in [4] it was 1.83%. In addition, the Potency entry in [7] and in [13] was “inactive” each time.

`Cn1c(=O)c2[nH]c(CCCc3ccc([N+](=O)[O-])cc3)nc2n(C)c1=O`: the results for the Potency in test [1], in test [5] and in test [6] were greater than 11.4 µM, greater than 46 µM and greater than 9.22 µM, respectively. The results for the activity change, negative = inhibition in test [2] and in [4] were 1.15% and -1.84%, respectively. The Potency result in test [3], in test [7], in test [8] and in [13] was “inactive” each time.

On to `C[N+](C)(C)c1nc(N)nc2c1ncn2[C@H]1O[C@@H](CO)[C@@H](O)[C@H]1O`, for which the Potency in [1] is greater than 11.4 µM; in [5] it was greater than 46 µM; in test [6], greater than 9.22 µM. For the same compound, the activity change, negative = inhibition in test [2] was 6.27%; in [3], -4.9% [at 2.29 µM]; in test [4], 2.16%. Also, the Potency result in [7], in test [8] and in [10] was “inactive” each time.

In the case of `c1ccc(NCCSc2nc3ccccc3s2)cc1`, the Potency was greater than 11.4 µM in [1]; 0.501 µM (active) in [3]; greater than 46 µM in test [5]; greater than 9.22 µM in [6]; 0.398 µM (active) in [10]. The activity change, negative = inhibition in test [2] was 2.9%; in test [4], -14.1%. The Potency result in test [7] and in [8] was “inactive” throughout.

Take `Cn1cnc([N+](=O)[O-])c1SCC(=O)O`: the Potency in test [1] is greater than 11.4 µM; in [5], greater than 46 µM; in test [6], greater than 9.22 µM. The activity change, negative = inhibition in test [2] was 3.98%; in [4] it was 3.51%. The Potency result in [3], in [7], in [8] and in test [10] was “inactive” in each case.
